Source: PubChem
Sampled rows, rich in hits. Any-hit rate of the full collection: about 0.65%.
ugtP null kill – kills S. aureus RN4220 lacking UgtP; S. aureus RN4220 ugtP deletion, OD600 growth, 16 h; growth inhibition, % (concentration not given with the values); 330,000 tested, 0.54% active; in the data active means growth inhibition above about 68%;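 further: plate controls were untreated wells for no effect and antibiotic for full effect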
BJeLR viability – kills HRASV12-expressing BJeLR cells. BJeLR (HRASV12) viability, CellTiter-Glo ATP luminescence, 48 h. inhibition, % (no concentration beside the values). 300,000 tested, 0.17% active. AID 1554; in the data active means inhibition above about 50%
RN4220 kill – S. aureus RN4220 growth inhibition; OD600, 16 h; inhibition, % (concentration not given with the values); 330,000 tested, 0.33% active; in the data active means inhibition above about 85%;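 further: plate controls were untreated cells for no effect and reference antibiotic for full effect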
Numbers without * were called inactive; / = no result shown.

SMILES	ugtP null kill	BJeLR viability	RN4220 kill
COc1ccc(/C=C2\CN(Cc3ccccc3)C/C(=C\c3ccc(OC)c(O)c3)C2=O)cc1O	/	69.4*	/
O=C1OC(c2ccccc2)(c2ccc3cc(O)ccc3c2)c2ccccc21 (stereo not given)	92.9*	/	-17.7
CCOC(=O)c1c(C)sc2c1N(C(=O)CCl)c1cc(Cl)ccc1S2	92.8*	0.0	64.1
O=C(Nc1ncc([N+](=O)[O-])s1)c1ccc2c(c1)OCO2	/	34.2	/
COc1cccc(C(c2sc3nc(C)nn3c2O)N2CCN(C(=O)c3ccco3)CC2)c1 (stereo not given)	2.6	6.4	17.1
CC1(C)CC2(C)Nc3ccccc3N2C(=S)N1 (stereo not given)	6.4	9.2	8.0
COc1ccc(/C=C/C(=O)OCC(=O)NC2CCCCC2C)c(OC)c1 (stereo not given)	87.2*	/	4.6
CCC(=O)N1CCN(c2ccc(NC(=S)NC(=O)c3ccc(OC)c([N+](=O)[O-])c3)cc2)CC1	59.1	1.1	2.3
O=C(CCCN1C(=O)c2ccccc2C1=O)NCc1cccnc1	-9.7	12.3	2.7
Cc1noc(C)c1S(=O)(=O)N1CCN(C(c2ccccc2)c2ccc(Cl)cc2)CC1 (stereo not given)	15.3	-3.1	-2.2
Cc1ccc(NC(=O)[C@H](Cc2c[nH]c3ccccc23)NC(=O)[C@@H]2Cc3ccccc3CN2)c(C)c1	-4.4	65.2*	1.4
Nc1cccc2c1C(=O)N(CC(=O)NC13CC4CC(CC(C4)C1)C3)C2=O	11.7	0.7	4.4
COc1ccc(Nc2cc(Nc3ccc(OC)cc3)ncn2)cc1	7.6	1.3	-1.0
COc1ccc(-n2c(=S)[nH]c3c(oc4ccccc43)c2=O)cc1	-9.9	-1.5	2.8
O=C(COC(=O)c1ccccc1C(F)(F)F)NC(=O)NCc1ccco1	6.5	/	5.9
COC(=O)CNC(=O)CSc1nnc2cc(C)c3ccccc3n12	4.7	-5.5	6.5
O=[N+]([O-])/C=C/c1c(OCc2ccccc2)ccc2ccccc12	/	80.8*	/
O=[N+]([O-])c1cccc(CN2C[C@@]34C=C[C@@H](C[C@@H]3S2(=O)=O)O4)c1	/	5.6	/
CC(C)(C)c1ccc(C(=O)Nc2ccc(C(=O)NCc3cccnc3)cc2)cc1	-2.6	82.0*	2.0
CCN(CC)CCNC(=O)C(C)c1nn(C)c(=O)c2ccccc12 (stereo not given)	1.6	/	1.2
CCCN1CCN(C(=O)CN2C(=O)COc3ccc(S(=O)(=O)N(CC)CC)cc32)CC1	-1.7	-0.6	0.5
CC(=O)N1CCN(c2cc3c(cc2F)c(=O)c(C(=O)O)cn3C2CC2)CC1	99.2*	-2.5	98.2*
CCCCCCCCCOC(=O)C1N2C(=O)[C@@H](NC(=O)COc3ccccc3)[C@H]2SC1(C)C (stereo not given in full)	/	-0.7	/
Cc1ccc(S(=O)(=O)N(C)N=O)cc1	98.6*	/	98.7*
CCN(CC)c1ccc(NC(=O)Cn2ncc3c(C)n(Cc4ccccc4F)c(C)c3c2=O)c(C)c1	5.1	9.9	3.2
SMILES	ugtP null kill	BJeLR viability	RN4220 kill
CCC1Sc2ccc(S(=O)(=O)Nc3ccc(OC)c(OC)c3)cc2NC1=O (stereo not given)	1.3	20.4	7.9
Cc1ccc(C)c(S(=O)(=O)N2CCCOC2CNC(=O)C(=O)NCc2cccs2)c1 (stereo not given)	-2.1	-5.2	1.9
CCOC(=O)C1=C(C)n2c(s/c(=C/c3cccc([N+](=O)[O-])c3)c2=O)=NC1c1ccc(O)c(OC)c1 (stereo not given)	/	-7.7	/
O=C1c2cccc3cc([N+](=O)[O-])cc(c23)C(=O)N1CCN1CCCC1	/	95.6*	/
CC(C)(Sc1ccc(CCN(CCCCC2CCCCC2)C(=O)NC2CCCCC2)cc1)C(=O)O	85.8*	/	65.5
Cc1ccc(C(C)C)c(OCC(=O)c2c(O)c3ccccc3oc2=O)c1	86.0*	5.4	86.0*
CSc1n[nH]c(N)c1S(=O)(=O)c1ccc(Cl)cc1	7.0	-1.4	2.8
Cc1cccc(C(=O)NNC(=O)c2ccccc2)c1	1.2	19.7	4.2
CCOc1ccc2ccccc2c1C(=O)N[C@@H]1C(=O)N2[C@@H]1SC(C)(C)[C@@H]2C(=O)O	/	-2.3	/
CCn1cc(C(=O)O)c(=O)c2cc(F)c(N3CCN(C(=S)NC(=O)c4ccc(F)cc4)CC3)cc21	84.3	-1.9	86.1
Cc1ccc(NC(=O)C2=C(c3ccccc3)S(=O)(=O)CCS2(=O)=O)cc1	100.2*	29.0	66.0
Cc1ccc(C(=O)COC(=O)CN2C(=O)C3C4C=CC(C4)C3C2=O)cc1[N+](=O)[O-] (stereo not given)	1.0	7.2	-2.3
COc1ccc(C=C2NC(=S)NC2=O)cc1	1.5	/	-2.7
Cc1cccc(C(=O)c2cnc3ccccc3c2-c2ccccc2)c1	88.0*	-6.6	-1.5
NC(N)=NS(=O)(=O)c1ccc(NC(=S)NC(=O)Cc2ccc(Cl)cc2)cc1	88.4*	-2.1	3.8
CCOC(=O)COc1ccc(/C=C/[N+](=O)[O-])c(OCC(=O)OCC)c1	-10.7	1.0	6.6
COc1cccc(/C=C/C(=O)c2c(O)cc(C)oc2=O)c1O	0.9	-12.3	8.4
O=C(COC(=O)c1ccc([N+](=O)[O-])cc1Cl)NCc1ccco1	2.0	/	20.0
O=C(CC1SC(=O)N(Cc2ccc(Cl)cc2)C1=O)Nc1nccs1 (stereo not given)	/	5.4	/
COc1ccc(N(C(=O)c2ccccc2C)S(=O)(=O)c2cccs2)cc1	83.9*	33.9	3.2
COc1ccc(Nc2nc(N)nc(CCl)n2)cc1	12.4	46.5	8.4
c1ccc(-c2nc(NC3CC3)nc(-n3ccnc3)n2)cc1	-17.1	-4.5	2.4
CC1=C(C(=O)OCC(Cl)(Cl)Cl)N2C(=O)C(NC(=O)Cc3ccccc3)C2SC1 (stereo not given)	14.3	3.8	4.0
S=C(Nc1ccc(Cl)cc1)c1nc2ccccc2s1	-5.0	9.7	-6.6
O=c1[nH]c2ccc(S(=O)(=O)N3CCN(c4ccccc4F)CC3)cc2s1	100.6*	-13.0	-12.2
SMILES	ugtP null kill	BJeLR viability	RN4220 kill
N#CC(C#N)=C1C=CC=CN1/C(=C\c1ccco1)C(=O)c1ccccc1	74.0	/	36.6
O=C(Cn1sc2ccccc2c1=O)NC12CC3CC(CC(C3)C1)C2	100.6*	-2.2	105.9*
CCn1c(-c2ccccc2)c(C(=O)CCl)c2ccccc21	99.4*	2.4	97.3*
CCN1/C(=C/C=C/C=C/c2sc3ccccc3[n+]2CC)Sc2ccccc21	/	69.5*	/
CCn1cc(C(=O)NCc2cccc(F)c2)c(=O)c2cc(F)c(N3CCN(C(=O)c4ccco4)CC3)cc21	46.2	0.9	18.2
CC1(C)CNC(=O)c2sc(NC(=O)c3ccccc3Cl)nc2C1	-64.1	4.1	10.6
CCCCN(CC)c1nc(-c2ccncc2)nc2ccccc12	-15.5	-0.9	-9.2
ON=Cc1cc(Br)ccc1OCc1ccccc1F	87.4*	/	6.2
C#Cc1ccc(CN2CCN(CCc3ccccc3)C(CCO)C2)cc1 (stereo not given)	3.3	-1.8	-1.5
Cc1ccc(C2(c3ccc(C)cc3)CC2C(=O)Nc2ccc([N+](=O)[O-])cc2O)cc1 (stereo not given)	99.6*	28.1	100.5*
CC(C)[C@]12CC(=O)[C@H](C)[C@H]1C2	5.3	/	3.8
CC(C)Oc1cccc(C(=O)NC(=S)Nc2cccc(NC(=O)c3ccccc3Cl)c2)c1	-15.4	-3.9	11.2
